A549 viability: kills or reduces viability of A549 cells in Nrf2 counter-screen; A549 ARE-Fluc cells, CellTiter-Fluor viability, 18-24 h; Potency, µM (series often up to 46 µM), without a hit: at the highest dose activity change, negative = cytotoxicity, hits mostly inhibitors; hit rate 0.16% among 390,000; AID 504648; note: % is set by controls: 0 for no effect and ±100 for the full control effect
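A549 ARE_Fluc cells in 5% FBS OPTI-MEM were exposed to compounds in concentration-response for 18-24 h at 37 deg C. Viability was read by CellTiter-Fluor fluorescence (Ex 405/Em 525) after 30 min, before the luciferase read.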
Pin1 inh: human Pin1 inhibition | AID 504891 | Potency, µM (doses to about 115 µM), inactives show at the top dose activity, negative = inhibition, most hits filed as inhibitors | hit rate 0.009% among 390,000 | Pin1 FP peptide displacement, HiFluor488, 10 min; active = well fitted inhibition curve with a large enough effect in the polarisation, with a control signal flat, not every such curve was filed as active; inconclusive = small, poorly fitted or top-dose-only effect, or effect the other way, or a change in a side signal; inactive = no such curve, though single readings can be large or run the other way; the % refers to the polarisation; note: % is set by controls: 0 for no effect and ±100 for the full control effect
Target sequence (Q13526 whole entry, looked up): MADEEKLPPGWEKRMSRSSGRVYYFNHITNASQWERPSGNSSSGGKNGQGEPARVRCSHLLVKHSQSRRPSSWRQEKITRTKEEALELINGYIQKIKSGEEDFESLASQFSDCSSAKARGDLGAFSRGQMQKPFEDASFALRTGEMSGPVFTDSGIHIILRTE
Nrf2 inh: blocks Nrf2 signaling. Potency, µM (highest dose often 46 µM), without a hit: at the top dose activity change, negative = inhibition, most hits filed as inhibitors. hit rate 2.1% among 360,000. A549 ARE-Fluc reporter, luciferase luminescence, 18-24 h; note: % is set by controls: 0 for no effect and ±100 for the full control effect; nearly all actives have a fitted effect of over 60% in size
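Reporter: ARE-Fluc in A549. Exposure: 18-24 h, 37 °C, 5% CO2, 5% FBS OPTI-MEM. Readouts: fluorescent cytotoxicity (CellTiter-Fluor), then luminescent Nrf2 signal after BugLite.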
Nrf2 activator: Nrf2 pathway activation; AREc32 ARE-luciferase reporter (MCF7-derived line), luminescence, 24 h; Potency, µM (titrated, usually from 46.1 µM), inactives show top-dose activation, hits mostly activators; hit rate 0.31% among 410,000; AID 624171; note: % of control where 0% means no effect; nearly all actives have a fitted effect of over 65% in size
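AREc32 cells carrying an ARE-driven firefly luciferase reporter were seeded at 1000 cells/well in OPTI-MEM with 5% FBS, then exposed to compound for 24 hr at 37 deg C. Luminescence was read with Steady-Glo after 30 min at RT.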
* hit, by the source's call; ? = inconclusive; . = not tested or not shown. The list is not random: actives were taken first. Their share in the collection is about 2.2%. Unless noted, calls come from the whole dose curve; as a rule, active = well fitted curve in the direction sought with a large enough effect; inconclusive = small, poorly fitted or top-dose-only effect, or another doubt; inactive = no such curve, though single readings can be large; an effect the other way counts as inactive or inconclusive. Potency is the fitted concentration of half-maximal effect.

SMILES | A549 viability | Pin1 inh | Nrf2 inh | Nrf2 activator
CCOc1ccc(NC(=O)NC(C)c2c(-n3cccc3)sc(C)c2C)cc1 (stereo not drawn) | -28% | 11% | 21µM* | 4%
CCOc1ccc2nc(NC(=O)C3CCCN(S(=O)(=O)c4c(C)noc4C)C3)sc2c1 (stereo not drawn) | -26% | 5% | 21µM* | 0%
CN(CCc1ccccc1)C(=O)c1ccc(NC(=O)Cc2ccc(NC(=O)C3CCCN(C(=O)C4CCC4)C3)cc2)cc1 (stereo not drawn) | -12% | 19% | ? | 6%
CCC(COC)Oc1cc(NCc2ccccc2)c2ncn(C(C)C)c2c1 (stereo not drawn) | ? | 4% | 18µM* | -5%
CCOC(=O)Cc1csc(NC(=O)/C=C\c2ccccc2Cl)n1 | -16% | -1% | 26µM* | ?
Cc1ccc(Cn2ncc(Cl)c(Cl)c2=O)cc1 | 1% | -4% | 17% | ?
CCOC(=O)c1[nH]c2c(c1-c1ccccc1)C(=O)CC(c1ccc(OCC)cc1)C2 (stereo not drawn) | 11% | 0% | -8% | 2%
COc1ccccc1C1CC(c2cccs2)=Nc2ccccc2S1 (stereo not drawn) | 0% | 15% | 16% | 18µM*
C=CCNc1nc2c(c(=O)n(C)c(=O)n2C)n1Cc1ccc(F)cc1 | 0% | -8% | 8.2µM* | -1%
N=c1scc(-c2ccccc2)n1/N=C/c1ccco1 | -6% | 16% | 3% | 11µM*
O=C(NCCc1nc2ccccc2n1CCOc1cccc2ccccc12)C1CCCCC1 | -3% | -1% | -20% | .
CC[N+](CC)(CC)CCOc1ccc(/C=C/c2ccccc2)cc1 | -9% | 0% | 15µM* | -1%
CCOC(=O)c1ccccc1NC(=O)CCc1c(C)nc2ncnn2c1C | ? | 3% | ? | 0%
COc1cccc(NC(=O)/C(C#N)=C/c2c(C)n(Cc3ccccc3)c3ccccc23)c1 | -19% | ? | 12µM* | 0%
C=CCN=c1scc(-c2ccc3c(c2)NC(=O)CO3)n1/N=C(\C)c1ccccn1 | ? | 37% | 16µM* | 8%
Cc1oc(-c2cccc(Cl)c2)nc1CSCC(=O)NCc1ccccc1Cl | ? | 29% | 23µM* | -1%
Cc1ccc(S(N)(=O)=O)cc1NC(=O)/C=C/c1cccs1 | -5% | -24% | . | 13µM*
Oc1ccc(/C=N/Nc2nc(-c3cccnc3)nc3ccccc23)c(O)c1 | -13% | 46% | 21µM* | -1%
CC(=O)N1c2ccc(S(=O)(=O)N3CCCC(C(=O)Nc4ccc(F)cc4)C3)cc2CC1C (stereo not drawn) | -10% | 2% | 18µM* | 2%
COc1ccc(-c2cc(-c3c(O)c(OC)c4occc4c3OC)[nH]n2)cc1OC | ? | -1% | 13µM* | 9%
COC(=O)c1ccc(NC(=O)CSc2nc3cccnc3n2C)cc1 | -7% | 7% | ? | 0%
Cn1nc(C(F)(F)F)c2cc(C(=O)Nc3ccc(F)c(Cl)c3)sc21 | -8% | ? | 13µM* | -1%
FC1(F)Oc2ccc(-c3ccc4ncnc(NCc5cccs5)c4c3)cc2O1 | -13% | ? | 13µM* | .
Cc1nc2ccccc2n1Cc1ccc(Cl)cc1 | 9% | 0% | 18µM* | 4%
Cc1oc(-c2ccccc2Cl)nc1Cn1c(SCc2cccc(F)c2)nc2cccnc21 | -22% | 46% | ? | -1%
SMILES | A549 viability | Pin1 inh | Nrf2 inh | Nrf2 activator
CN1CCN(CC(=O)Nc2sc3c(c2C(=O)Nc2ccccc2)CCCC3)CC1 | -12% | 1% | 12% | 0%
CCN(CC)C(=O)CSc1n[nH]c(=O)n1CCc1ccccc1 | 2% | 2% | -9% | 0%
COC(=O)C1=C[C@@H](C(=O)OC)[C@@H]2C3=C(C(=O)[C@@]2(C)NC(=O)c2ccccc2)[C@H](C)[C@@H]2C(=O)N(Cc4ccccc4)C(=O)[C@@H]2[C@@H]3C1 | -1% | ? | 11% | .
COCCNC(=O)CSc1nc2cc3c(cc2c(=O)n1Cc1ccc(C(=O)NCCc2ccc(OC)c(OC)c2)cc1)OCO3 | 6% | 1% | . | -1%
CCOc1ccc(NC(=O)Cc2csc(COc3cccc(C)c3)n2)cc1 | 4% | 4% | -7% | 0%
Cc1ccnc(Sc2ccc([N+](=O)[O-])cc2[N+](=O)[O-])n1 | ? | 1% | ? | 5%
O=C1C2C3C=CC(C3)C2C(=O)N1CCCCCCN1C(=O)C2C3C=CC(C3)C2C1=O (stereo not drawn) | 1% | -1% | 15µM* | -1%
COc1cc(C(=O)Nc2nc(-c3ccc(F)cc3)cs2)ccc1OCC(=O)N1CCOCC1 | -13% | -4% | 21µM* | -2%
Cc1nc(N)nc(Nc2ccc(C#N)cc2)c1Br | 4% | 0% | 1% | 2%
Cc1ccc(-c2csc(NC(=O)c3ccc(Br)cc3)c2C(=O)O)cc1 | -8% | -13% | ? | 0%
CCC(COC(=O)c1ccccc1)Oc1cc(NCc2ccccc2)c2ncn(C(C)C)c2c1 (stereo not drawn) | 16µM* | 4% | 23µM* | -5%
CCCN(CCC)Cc1c(C(=O)N/N=C/c2cccs2)nnn1-c1nonc1N | 5% | 0% | 4% | 7%
Nc1nc(=O)n(C2OC(CO)C(O)C2O)cc1F (stereo not drawn) | . | . | . | 1%
CCC(C)(C)NC(=O)C(c1ccc(OC)cc1)N(C(=O)CCC(=O)Nc1cc(C)on1)c1cccc(F)c1 (stereo not drawn) | ? | 0% | 5.8µM* | 0%
COc1ccc(NC(=O)COc2ccc(N(C)S(=O)(=O)c3ccc(Cl)cc3)cc2)cc1 | -16% | 16% | 13µM* | -1%
O=C(NCc1cccnc1)c1ccc([N+](=O)[O-])cc1 | 1% | 1% | -6% | 0%
CN(C)c1ccc(C2CC(c3cccc(NS(C)(=O)=O)c3)=NN2C(=O)c2ccccc2)cc1 (stereo not drawn) | ? | 5% | 23µM* | 3%
Cc1ccc(C(=O)NCC(=O)N2CCCN(S(=O)(=O)c3ccc(C)cc3)CC2)cc1 | 7% | 1% | 0% | 0%
CC(C)Cc1ccc(C(C)/C=C2/CCC(CN3CCCCC3)C2=O)cc1 (stereo not drawn) | 17% | 0% | -8% | 13µM*
COC(=O)c1sccc1NC(=O)c1ccccc1Br | -5% | -1% | -11% | ?
COc1ccc(-c2ccc(OC)c(C3C4C=CCC(C)C4C(=O)N3Cc3ccccc3)c2)cc1 (stereo not drawn) | -1% | 10% | ? | .
Nc1ccc(-c2n[nH]c(=O)c3ccccc23)cc1N | 0% | 3% | 16µM* | 3%
COc1ccc(-c2oc3ccc(N4CCOCC4)cc3c2C#CCO)cc1 | -9% | 0% | 18µM* | -1%
CCCN(C(=O)Cn1cnc2sc(C)c(S(=O)(=O)N3CCN(c4ncccn4)CC3)c2c1=O)c1cccc(C)c1 | -9% | -2% | -2% | -1%
CCOC(=O)Cc1csc(NC(=O)c2cc3c(s2)CCCC3)n1 | -1% | 11% | . | 3%
COc1ccc2c(C=O)c[nH]c2c1 | 8% | ? | 6% | 4%
CCOC(=O)CN(Cc1ccccc1)C(C(=O)NC1CCCCC1)c1ccccc1 (stereo not drawn) | 12µM* | ? | 4.6µM* | -1%
Cc1ccc(-n2ncc3c(Nc4cccc(C(F)(F)F)c4)ncnc32)cc1C | -6% | 5% | . | 0%

Screening data deposited in PubChem BioAssay by National Center for Advancing Translational Sciences (NCATS).
